Where “and” joins values, the source holds several entries; their conditions need not be identical. Equal values may be shown once. Calls of active or inactive are those of the source.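 The calls were made as follows, unless noted: active = compounds whose cell count with miR-34 switched on is under 0.7 times the count with it off; inactive = the rest.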
How the values were obtained:
[1] = sensitizers of A549 cells to miR-34 induction, primary screen, imaging, A549 dox-inducible miR-34, nuclei and caspase counts (AID 1347080); details: A549 miR-34 inducible, Hoechst nuclei count, 48 h
[2] = hESC survival regulators, cell-based (AID 493140; call rule not given here;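 also: cells exposed to compounds for four days before counting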); details: human embryonic stem cell survival screen; stronger effect = higher value
[3] = inhibitors of Cryptococcus chitosan production, flow cytometry, Cibacron Brilliant Red staining (AID 1347148; call rule not given here;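 also: compound exposure lasted three days at 37 degrees C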); details: Cryptococcus neoformans chitosan, stronger effect = lower value; at 10 µM unless noted
[4] = stronger effect = lower value, cell number ratio, induced over uninduced
[5] = measured here: relative caspase fold change +Dox/-Dox
[6] = measured here: total cells with miR-34 induction, stronger effect = lower value
[7] = measured here: total cells without miR-34 induction

Row | SMILES | fold change [1, 4] | fold change [1, 5] | cell count [1, 6] | cell count [1, 7] | survival [2] | fold fluorescence [3]
1 | CCCCCCCC(=O)CC[C@@H]1[C@@H](C/C=C\CCCC(=O)OC(C)C)[C@@H](O)C[C@H]1O | 0.954 (inactive) | 1.15 | 5890 | 6180 |  | 
2 | CCCOCCCCCCCCCC(=O)O | 1.02 (inactive) | 1.03 | 6150 | 6040 |  | 
3 | O=Cc1cccc2[nH]ccc12 | 1.14 (inactive) | 0.821 | 6070 | 5350 |  | 
4 | CCCCC[C@H](O)/C=C/[C@H]1[C@@H](O)CC(=O)[C@@H]1CCCCCCC(=O)O | 0.965 (inactive) | 1.07 | 5320 | 5510 |  | 
5 | COc1cc([C@@H]2c3cc4c(cc3[C@@H](OC3OC5COC(C)OC5C(O)C3O)[C@H]3COC(=O)[C@H]23)OCO4)cc(OC)c1O (stereo partly specified) | 0.828 (inactive) | 1.04 | 1840 | 2230 |  | 
6 | CC(=O)OCOC(c1ccc2ccccc2c1)P(=O)(OCOC(C)=O)OCOC(C)=O (stereo unspecified) | 1.11 (inactive) | 0.941 | 3180 | 2860 |  | 
7 | CCCCCCCCCCCCC/C=C/[C@@H](O)[C@H](CO)NC(=O)CCCCC | 0.988 (inactive) | 0.834 | 5840 | 5910 |  | 
8 | CCCCC[C@H](O)/C=C/[C@@H]1[C@@H](CCCCC(CC(=O)O)OC)[C@@H](O)C[C@H]1O (stereo partly specified) | 0.924 (inactive) | 1.3 | 5980 | 6470 |  | 
9 | COC1=C2C[C@@H](C)C[C@H](OC)[C@H](O)[C@@H](C)/C=C(\C)[C@H](OC(N)=O)[C@@H](OC)/C=C\C=C(/C)C(=O)NC(=CC1=O)C2=O | 0.898 (inactive) | 1.11 | 1320 | 1470 |  | 
10 | NCCCNCCCCN(CCCN)[N+]([O-])=NO | 1.02 (inactive) | 1.33 | 5980 | 5880 |  | 
11 | O=P(O)(O)O[C@@H]1[C@H](O)[C@H](O)[C@@H](OP(=O)(O)O)[C@H](OP(=O)(O)O)[C@H]1O | 0.931 (inactive) | 0.377 | 5940 | 6380 |  | 
12 | CC(C)Oc1ccc(C(=O)c2ccc(NC3=NCCN3)cc2)cc1 | 1.07 (inactive) | 0.773 | 6020 | 5650 |  | 
13 | COC(=O)CCCCCC[C@@H]1[C@@H](CCC(O)C#Cc2ccccc2F)[C@H](O)C[C@@H]1O (stereo partly specified) | 1.01 (inactive) | 0.855 | 5830 | 5780 |  | 
14 | CCCCCCCCCCCCCCCCOC[C@H](COP(=O)([O-])OCC[N+](C)(C)C)SC(=O)CCCCCC | 0.987 (inactive) | 1.56 | 5880 | 5950 |  | 
15 | CCCCC/C=C\C/C=C\CCCCCCCC(=O)OCC | 0.908 (inactive) | 0.749 | 4750 | 5230 |  | 
16 | O=C(CCCC[C@@H]1SC[C@@H]2NC(=O)N[C@@H]21)NCCCC[C@H](NC(=O)CCN1C(=O)C=CC1=O)C(=O)O | 0.911 (inactive) | 0.469 | 5380 | 5910 |  | 
17 | CCCCC[C@H](O)/C=C/[C@@H]1[C@@H](C/C=C/CCCC(=O)O)[C@@H](O)C[C@H]1O | 0.9 (inactive) and 0.944 (inactive) | 1.55 and 0.855 | 5350 and 5640 | 5940 and 5970 |  | 
18 | CCCCCCCCCCCCCCCC(=O)SCCOP(=O)([O-])OCC[N+](C)(C)C | 1.04 (inactive) | 0.949 | 6100 | 5890 |  | 
19 | CCCCC[C@H](O)/C=C/[C@H]1[C@H](O)CC(=O)[C@H]1C/C=C\CCCC(=O)O | 0.969 (inactive) | 1.41 | 5730 | 5910 |  | 
20 | CCCCC[C@H](O)/C=C/[C@H]1C=CC(=O)[C@H]1C/C=C\CCCC(=O)O | 1.06 (inactive) | 1.6 | 6170 | 5800 |  | 
21 | O=C(O)CCC/C=C\C[C@H]1[C@@H](O)CC(=O)[C@@H]1/C=C/[C@@H](O)COc1cccc(C(F)(F)F)c1 | 1.01 (inactive) | 1.13 | 6530 | 6490 |  | 

Row | SMILES | fold change [1, 4] | fold change [1, 5] | cell count [1, 6] | cell count [1, 7] | survival [2] | fold fluorescence [3]
22 | COc1ccc(/C=C/c2ccccc2F)cc1 | 0.866 (inactive) | 1.67 | 5810 | 6700 |  | 
23 | CCCCCC/C=C\CCCCCCCC(=O)OCC | 0.904 (inactive) | 1.03 | 5560 | 6150 |  | 
24 | CCNC1=N[C@@H]2[C@@H](O)[C@H](O)[C@@H](CO)O[C@@H]2S1 | 0.906 (inactive) | 1.7 | 6020 | 6640 |  | 
25 | CCCCCCCCCCCC1N[C@H](C(=O)O)CS1 (stereo partly specified) | 0.939 (inactive) | 1.06 | 5330 | 5670 |  | 
26 | O=C(Cc1ccccc1Nc1c(Cl)cccc1Cl)Oc1ccc(-c2cc(=S)ss2)cc1 | 0.933 (inactive) | 1.55 | 6130 | 6570 |  | 
27 | C#C[C@]1(O)CC[C@H]2[C@@H]3CCC4=CC(=O)CCC4[C@H]3CC[C@@]21CC (stereo partly specified) | 0.961 (inactive) | 0.754 | 6080 | 6330 |  | 
28 | CCCCCCCC(=O)CC[C@@H]1[C@@H](C/C=C\CCCC(=O)O)[C@@H](O)C[C@H]1O | 0.944 (inactive) | 1.3 | 5400 | 5720 |  | 
29 | CCCCCCC(=O)SC[C@H](COP(=O)([O-])OCC[N+](C)(C)C)SC(=O)CCCCCC | 0.918 (inactive) | 0.72 | 5570 | 6070 |  | 
30 | COc1ccc(/C=C/c2cc(Cl)cc(Cl)c2)cc1 | 1.04 (inactive) | 0.753 | 5410 | 5220 |  | 
31 | C[C@H](CCCO)[C@H]1CC[C@H]2[C@@H]3[C@H](O)C[C@H]4C[C@H](O)CC[C@]4(C)[C@H]3C[C@H](O)[C@]12C | 0.949 (inactive) | 1.07 | 5800 | 6110 |  | 
32 | CCCCCCCCCC(=O)N[C@@H](Cc1c[nH]c2ccccc12)C(=O)N[C@@H](CC(N)=O)C(=O)N[C@@H](CC(=O)O)C(=O)N[C@@H]1C(=O)NCC(=O)N[C@@H](CCCN)C(=O)N[C@@H](CC(=O)O)C(=O)N[C@H](C)C(=O)N[C@@H](CC(=O)O)C(=O)NCC(=O)N[C@H](CO)C(=O)NC([C@@H](C)CC(=O)O)C(=O)N[C@@H](CC(=O)c2ccccc2N)C(=O)OC1C (stereo partly specified) | 0.953 (inactive) | 0.725 | 8550 | 8980 |  | 
33 | O=C(O)CCCCCCCCCCCNC(=O)NC12CC3CC(CC(C3)C1)C2 | 0.971 (inactive) | 0.546 | 5310 | 5470 |  | 
34 | CCCCCC#CCC#CCCCCCCCC(=O)O | 0.999 (inactive) | 0.839 | 6260 | 6270 |  | 
35 | CCCCCCCCCCCCCCCCOC[C@@H](O)COP(=O)(O)O | 0.944 (inactive) | 0.298 | 5730 | 6070 |  | 
36 | C=C1C[C@@H](O)[C@H](/C=C/[C@@H](O)CCCCC)[C@H]1C/C=C\CCCC(=O)O | 0.899 (inactive) | 1.24 | 5620 | 6250 |  | 
37 | CCCCCCCC/C=C\CCCCCC(=O)OC | 0.895 (inactive) | 0.755 | 5020 | 5610 |  | 
38 | COc1ccc(/C=C/C(=O)CC(=O)/C=C/c2cccc(O)c2OC)cc1O | 0.925 (inactive) | 1.39 | 3510 | 3790 |  | 
39 | CC(C)(C)OC(=O)Nc1cccc2[nH]ccc12 | 0.913 (inactive) | 0.676 | 4970 | 5440 |  | 
40 | CCCCC[C@@H](O)/C=C/[C@H]1C[C@H]2C[C@@H]([C@@H]1C/C=C\CCCC(=O)O)C2(C)C | 0.917 (inactive) | 0.452 | 5480 | 5970 |  | 
41 | CCOC(=O)/C=C/[C@H](CC(C)C)NC(=O)[C@H](CO)NC(=O)[C@@H](NC(=O)c1cccc(O)c1C)C(C)C | 0.61 (active) | 0.781 | 3640 | 5980 |  | 
42 | CCCCCCCCCCCCCCCCCC(=O)NCCO | 0.986 (inactive) | 1.01 | 6030 | 6120 |  | 

Row | SMILES | fold change [1, 4] | fold change [1, 5] | cell count [1, 6] | cell count [1, 7] | survival [2] | fold fluorescence [3]
43 | CCCC[C@H](C)C[C@H](O)/C=C/[C@@H]1[C@@H](CCCCCCC(=O)O)[C@@H](O)C[C@H]1O | 0.931 (inactive) | 1.78 | 5490 | 5900 |  | 
44 | O=P(O)(O)OC1[C@H](OP(=O)(O)O)[C@H](O)C(O)[C@H](O)[C@H]1OP(=O)(O)O (stereo partly specified) | 0.94 (inactive) | 1.1 | 5720 | 6080 |  | 
45 | O=C(O)CCC/C=C\C[C@@H]1[C@@H](/C=C/C(=O)COc2cccc(C(F)(F)F)c2)[C@H](O)C[C@@H]1O | 0.949 (inactive) | 0.381 | 6020 | 6340 |  | 
46 | CCCCC/C=C\C/C=C\CC/C=C\CCCC(=O)OCC | 1.04 (inactive) | 1.09 | 5570 | 5390 |  | 
47 | CCCCC[C@@H](O)/C=C/[C@@H]1[C@H](C/C=C\CCCC(=O)O)[C@@H](O)C[C@H]1O | 0.832 (inactive) | 1.39 | 5000 | 6010 |  | 
48 | O=C1OC(O)C(c2cc3ccccc3s2)=C1Br (stereo unspecified) | 0.915 (inactive) | 0.534 | 5180 | 5660 |  | 
49 | O=C(O)CCC/C=C\C[C@@H]1[C@@H](CC[C@@H](O)CCc2ccccc2)[C@H](O)C[C@@H]1O | 0.863 (inactive) | 1.41 | 5880 | 6810 |  | 
50 | CCC(O)/C=C/C=O (stereo unspecified) | 0.941 (inactive) | 1.21 | 5860 | 6230 |  | 
51 | NC(=Nc1ccc(F)cc1)NO | 1.01 (inactive) | 1.07 | 5540 | 5470 |  | 
52 | CCCCC[C@H](O)/C=C/[C@@H]1[C@@H](C/C=C\CCCCO)[C@@H](O)C[C@H]1O | 0.871 (inactive) | 1.35 | 5490 | 6300 |  | 
53 | NC1=NC(=O)/C(=C/c2ccc(O)cc2)S1 | 1.06 (inactive) | 1.49 | 6100 | 5780 |  | 
54 | CC(C)OC(=O)CCC/C=C\C[C@@H]1[C@@H](/C=C/C(=O)COc2cccc(C(F)(F)F)c2)[C@H](O)C[C@@H]1O | 0.979 (inactive) | 1.05 | 6150 | 6280 |  | 
55 | COc1ccc2c(c1)c(CC(=O)Oc1ccc(-c3cc(=S)ss3)cc1)c(C)n2C(=O)c1ccc(Cl)cc1 | 0.929 (inactive) | 2.02 | 5100 | 5490 |  | 
56 | CCCCC[C@H](O)/C=C/[C@H]1[C@H](O)CC(=O)[C@@H]1CCCCCCC(=O)NCCO | 0.954 (inactive) | 1.4 | 5990 | 6270 |  | 
57 | CCCCC[C@H](O)C/C=C1/C(=O)C[C@H](O)[C@@H]1C/C=C\CCCC(=O)O | 0.935 (inactive) | 1.09 | 5280 | 5650 |  | 
58 | O=C1OC[C@@H](Cc2cccc(O)c2)[C@@H]1Cc1cccc(O)c1 | 0.923 (inactive) | 1.92 | 5590 | 6060 |  | 
59 | C[C@H](CCCO)[C@H]1CC[C@H]2[C@@H]3[C@H](O)C[C@H]4CC(=O)CC[C@]4(C)[C@H]3C[C@H](O)[C@]12C | 0.847 (inactive) | 0.203 | 4760 | 5610 |  | 
60 | CCCCC/C=C\C/C=C\C/C=C\C/C=C\CCCC(=O)S[C@H](COCCCCCCCCCCCCCCCC)COP(=O)([O-])OCC[N+](C)(C)C | 1.09 (inactive) | 0.9 | 5810 | 5360 |  | 
61 | CCCCC/C=C\C/C=C\C/C=C\CCCCCCC(=O)O | 1.02 (inactive) and 1.05 (inactive) | 1.28 and 1.4 | 5830 and 6270 | 5710 and 6000 | 92.4 (inactive) | 4.94 (inactive)
